# This excerpt belongs to a sample that is enriched for hits.
# KDM5B inh: inhibitors of human KDM5B histone demethylase; Q9UGL1; KDM5B demethylase, FDH-coupled NADH fluorescence (FDH is formaldehyde dehydrogenase); Potency, µM (series often up to 57.7 µM), most hits filed as inhibitors; 220,000 tested, 2.6% active; AID 1347165; active means well fitted inhibition curve with a large enough effect; further: 0% is about no effect; nearly all actives have a fitted effect of over 70% in size
#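 Here, H3K4me3 peptide (12.5 µM in substrate mix) is demethylated by KDM5BΔAP, 200 nM final, after 10 min compound exposure. Formaldehyde product is coupled through FDH (0.25 U/mL in mix) to NADH fluorescence; 30-min ΔRFU feeds dose-response curves.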
# * marks the source's active call; other numbers are inactive results; i = inactive. Potency means the concentration at half of the fitted maximal effect.
SMILES,KDM5B inh
O=C(/C=C/c1ccc(O)cc1)c1ccc(-c2ccccc2)cc1,i
Cc1ccccc1C(=O)N1CCC2(CCN(Cc3cnc[nH]3)CC2)C(CO)C1 (configuration not stated),i
COc1ccc(-c2nn(-c3ccccc3C)cc2CN2C[C@@H](C)O[C@@H](C)C2)cc1F,i
Cc1ccc(CC(=O)NC(C)C(=O)N2CCN(c3ccccn3)CC2)cc1 (configuration not stated),28µM*
COc1cc(-n2cnnn2)cc(-n2ccnc2-c2cc3n(n2)CCNC3)c1,i
NC(=O)c1nn(CC(=O)NCc2ccc(F)cc2)c(=O)c2ccccc12,i
COc1cc2c(cc1OC)C(C[C@H]1CN(C(=O)CCc3ccccc3)CC[C@H]1CC(=O)O)=NCC2,i
Cc1ccc(OCC(=O)Nc2ccc3oc(-c4ccccc4)nc3c2)c(C)c1,i
OCCNc1ncnc2c1cnn2-c1ccccc1Cl,i
CNC(=O)c1cc2cc(-c3c(C)noc3C)nc(-c3ccccc3C)c2o1,35µM*
N#Cc1cccc(NC(=O)N2CCc3c(nc(-c4ccc(F)cc4)[nH]c3=O)C2)c1,20µM*
CC1C(OC(=O)c2ccc(CS(C)(=O)=O)cc2)CC2CC1C2(C)C (configuration not stated),i
CC(C(=O)Nc1cccc(Cl)c1)N(C)Cc1c(F)cccc1Cl (configuration not stated),i
CC(CCc1ccccc1)NC(=O)CCn1ccn2nc3c(c2c1=O)CCCC3 (configuration not stated),i
O=C1CC2(CCN(Cc3ccccc3)CC2)Oc2ccccc21,35µM*
N#Cc1cccc(C(=O)OCc2cc(-c3ccc(Cl)cc3)no2)c1,i
N[C@@H]1CCN(C(=O)c2ccccc2OC(F)(F)C(F)F)C[C@H]1O,i
COCCn1cc2c3c(cccc31)CN(C(=O)c1cccc(C(F)(F)F)c1)CC2,28µM*
O=C(c1ccc2c(c1)OCO2)N1CCN2C(=O)N(Cc3cccnc3)C[C@H]2C1,i
COc1cccc(-c2nc(N3CCOCC3)cc3c2CN(C)C3=O)c1OC,40µM*
O=C(Cc1c[nH]c2ncc(-c3ccccc3)cc12)N1CC[S+](=O)([O-])CC1,35µM*
CC(=O)N1CCC(Cc2ncc(C)n2C2CC2)C1 (configuration not stated),i
CC(=O)Nc1cccc(-c2cc3c(cn2)CN(Cc2ccccc2)CCN3)c1,i
O=C(NCc1ccccc1)[C@@H]1Cc2nc[nH]c2CN1Cc1ccc(Cl)cc1,i
COc1cc(F)ccc1-c1cnc2n[nH]c(-c3sccc3C)c2n1,i
SMILES,KDM5B inh
COc1cc(-c2onc(C)c2C(=O)NCCCOC(C)C)cc(OC)c1OC,32µM*
CCn1cc(S(=O)(=O)N2CCC3(CC2)CC(N2CCOCC2)CCO3)cn1 (configuration not stated),i
CC1(Cc2ccc3c(c2)OCO3)CCCN(C(=O)c2ccc3ncsc3c2)C1 (configuration not stated),i
O=C(O)CCn1ncc2cc(OC3CCN(C(=O)OC4CCCC4)CC3)ccc21,i
O=C(Cn1ccn2nc(-c3ccccc3)c(CO)c2c1=O)NCc1ccc2c(c1)OCO2,32µM*
Cc1cc(=O)n(CC(=O)Nc2ccc(N(C)C)cc2)c(-c2ccc(F)cc2)n1,i
CCN(Cc1ccccc1)CC(O)COCc1ccc(OC)c(OC)c1 (configuration not stated),i
Cc1cccc2c(C(=O)NC3CC3)cc(-c3cccnc3)nc12,i
O=C(NCc1nnc2ccc(-c3ccccc3)nn12)c1cc(F)ccc1Cl,18µM*
O=C(Cn1nc2n(c1=O)CCN(Cc1cccc(Cl)c1)C2=O)NCCC1=CCCCC1,i
Cc1ccc(NS(=O)(=O)c2cc(NC(=O)Cc3n[nH]c(=O)c4ccccc34)ccc2C)c(C)c1,i
CS(=O)(=O)N1CCC(OC2CCN(C(=O)Nc3ccccc3F)CC2)CC1,i
Cc1ccc(C#N)c(N2CC[C@@H](c3ccc4c(c3)OCO4)[C@H](O)C2)n1,28µM*
Cc1cc(NC(=O)C(C)Oc2cccc(Cl)c2)n(C)n1 (configuration not stated),i
Cc1noc(C)c1CC(=O)N[C@@H]1CN(c2ccncn2)C[C@H]1CN(C)C,i
CC(C)CCn1c(N2CCN(CC(N)=O)CC2)nc2c1c(=O)[nH]c(=O)n2C,i
CC(OC(=O)c1cc(=O)[nH]c2ccccc12)C(=O)Nc1cccc2ccccc12 (configuration not stated),i
Cc1cccc2c(C(=O)O)cc(-c3cccnc3)nc12,i
CCN(CC)Cc1cnc2c(C(=O)NCCc3cccs3)cnn2c1,i
Cc1ccc2[nH]c(=O)c(CCC(=O)N3CCCCC3)cc2c1,28µM*
CCOC(=O)C1CCN(Cc2nnc3cc(-c4nc(-c5ccccc5)no4)ccn23)CC1,i
CC(=O)N1CCC2(CC1)SCC(=O)N2c1ccc(F)cc1,i
CC1(C)[C@H](Cc2cc(CCO)on2)C[C@@H]1NC1CCCCC1,i
COc1ccc(-c2cc(-c3ccc(OC)nc3)cn3cncc23)cc1,i

# Bioassay records deposited in PubChem by National Center for Advancing Translational Sciences (NCATS).
